According to PubChem BioAssay:
Results filed as inconclusive are left out. Calls of active or inactive are those of the source. Unless noted, the rule behind the calls is not given here.

What was measured:
[1] = reducers of polyQ inclusions in PC12 cells, cell-based, NGF-treated PC12, GFPQ80 (AID 1614); details: PC12 NGF-treated GFP-polyQ80 inclusion reduction;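 note: lower means fewer inclusions and 0 means no inclusions at all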
[2] = hESC survival regulators, cell-based (AID 493140); details: human embryonic stem cell survival screen; stronger effect = higher value;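 note: cells exposed to compounds for four days before counting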
[3] = tested on: Hepatitis C virus NS3 helicase; assay: HCV NS3 helicase inhibitors, primary screen, biochemical, fluorescence polarization, LOPAC1280 library (AID 687035; in the data active = inhibition above about 37%); details: Purified HCV NS3 helicase, Cy5-dT15 ssDNA binding fluorescence polarization; stronger effect = higher value; concentration not given here
[4] = Cy5 fluorescence quenching or enhancement artefacts, artefact control for HCV NS3 helicase inhibitor project, biochemical, LOPAC1280 (AID 687037); details: Cy5-DNA-NS3h complex fluorescence interference counterscreen
[5] = growth inhibition of DIPG glioma cells, dose response, cell-based, SU-DIPG-XVII, MIPE5.0, CellTiter-Glo, qHTS (AID 1347060; cut-off not given, nearly all actives have AC50 up to about 26 µM;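 for AC50: cells exposed to compound for 48 hours before viability readout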); details: SU-DIPG-XVII viability, CellTiter-Glo ATP luminescence
[6] = growth inhibition of DIPG glioma cells, dose response, cell-based, JHH-DIPG-1, MIPE4.0, CellTiter-Glo, qHTS (AID 1347062; cut-off not given, nearly all actives have AC50 up to about 27 µM;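 for AC50: cells exposed to compound for two days before readout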); details: JHH-DIPG-1 viability, CellTiter-Glo ATP luminescence
[7] = growth inhibition of DIPG glioma cells, dose response, cell-based, SU-DIPG-IV, MIPE4.0, CellTiter-Glo, qHTS (AID 1347063; cut-off not given, nearly all actives have AC50 up to about 30 µM;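 note: compound exposure lasted 48 hours before the viability readout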); details: SU-DIPG-IV viability, CellTiter-Glo ATP luminescence
[8] = viability loss in pontine glioma line – cell-based, SU-DIPG-XXV, MIPE5.0, CellTiter-Glo, qHTS, dose response (AID 1347065; cut-off not given, nearly all actives have AC50 up to about 26 µM;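 note: cells exposed to compound for 48 hours before ATP readout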); details: CellTiter-Glo ATP luminescence
[9] = SU-DIPG-VI glioma cell viability, MIPE4.0 library, CellTiter-Glo luminescence, qHTS (AID 1347066; cut-off not given, nearly all actives have AC50 up to about 30 µM;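 note: cells exposed to compound for 48 hours before readout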); details: CellTiter-Glo ATP luminescence
[10] = JHH-DIPG-1 glioma cell viability, MIPE5.0 library, CellTiter-Glo luminescence, qHTS (AID 1347067; cut-off not given, nearly all actives have AC50 up to about 26 µM;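 note: cells exposed to compound for 48 hours before readout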); details: JHH-DIPG-1 glioma viability, CellTiter-Glo ATP luminescence
[11] = SU-DIPG-XXV glioma cell viability, MIPE5.0 library, qHTS (AID 1347068; cut-off not given, nearly all actives have IC50 up to about 30 µM)
[12] = phospholipid biosynthesis inhibitors in animal cells, primary screen, cell-based, LOPAC library, screen 4 (AID 1347384); details: phospholipid biosynthesis inhibition screen, at 10 µM
[13] = growth inhibition of DIPG glioma cells, dose response, cell-based, SU-DIPG-XIII, MIPE4.0, CellTiter-Glo, qHTS (AID 1347061; cut-off not given, nearly all actives have AC50 up to about 37 µM;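 note: cells exposed to compound for 48 hours before readout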); details: SU-DIPG-XIII viability, CellTiter-Glo ATP luminescence
[14] = HDN33 neuroblastoma growth inhibition, cell-based, chromothripsis tumors, cisplatin or BGB combos (AID 1671450; in the data active = inhibition above about 80%;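 note: cells exposed to compound for four days; 0% = vehicle DMSO and 100% = cell killing by high DMSO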); details: HDN33 neuroblastoma cells, stronger effect = higher value
[15] = LFS_MB_1R medulloblastoma cell growth inhibition, synergistic combos for chromothripsis tumors, cisplatin or BGB combos (AID 1671452; in the data active = inhibition above about 80%;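 note: cells exposed for 96 hours before readout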); details: LFS_MB_1R medulloblastoma cells, stronger effect = higher value
[16] = HTB85 osteosarcoma cell growth inhibition, synergistic combos for chromothripsis tumors, BGB or cisplatin IC20 combos (AID 1671453; in the data active = inhibition above about 80%;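 note: cells exposed for 96 hours before readout; 0% = vehicle DMSO and 100% = high DMSO killing control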); details: HTB85 osteosarcoma cells, drug combinations, stronger effect = higher value
[17] = MDA-MB-436 breast carcinoma cell growth inhibition, synergistic combos for chromothripsis tumors, BGB or cisplatin combos (AID 1671458); details: MDA-MB-436 breast carcinoma growth inhibition, drug combinations, stronger effect = higher value;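 note: cells exposed for 96 hours; 0% = vehicle DMSO and 100% = killing by high DMSO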
[18] = growth inhibition of BT084 medulloblastoma cells, cell-based, ICGC_MB145, cisplatin and BGB IC40 combos (AID 1671461; in the data active = inhibition above about 80%;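 note: cells exposed to drugs for 96 hours; 0% = vehicle DMSO and 100% = high DMSO full killing control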); details: drug combinations, stronger effect = higher value
[19] = growth inhibition of RCMB18 medulloblastoma cells, cell-based, cisplatin and BGB IC40 combos (AID 1671462; in the data active = inhibition above about 80%;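 note: cells exposed to compound for four days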); details: stronger effect = higher value
[20] = growth inhibition of CRL1545 osteosarcoma cells, cell-based, cisplatin and BGB IC20 combos (AID 1671464; in the data active = inhibition above about 80%;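 note: cells exposed to compound for 96 hours before readout; 0% = vehicle DMSO and 100% = high DMSO killing control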); details: stronger effect = higher value
[21] = measured here: with BGB IC20 combination, at 0.5 µM
[22] = measured here: with cisplatin IC20 combination, at 0.5 µM
[23] = measured here: combination with cisplatin, at 0.5 µM

SMILES: NS(=O)(=O)c1cc2c(cc1Cl)NC=NS2(=O)=O
- inclusion score [1]: 2
- survival [2]: 13.6 (inactive)
- inhibition [3]: -2% (inactive)
- fluorescence ratio (interference) [4]: 0.9 (inactive)
- outcome [5]: inactive
- outcome [6]: inactive
- outcome [7]: inactive
- outcome [8]: inactive
- outcome [9]: inactive
- outcome [10]: inactive
- outcome [11]: inactive
- outcome [12]: inactive

SMILES: CCCNCC(O)COc1ccccc1C(=O)CCc1ccccc1 (centres undefined)
- inclusion score [1]: 2
- survival [2]: 6.75 (inactive)
- inhibition [3]: -1% (inactive)
- fluorescence ratio (interference) [4]: 1 (inactive)
- outcome [5]: inactive
- outcome [6]: inactive
- outcome [9]: inactive
- outcome [11]: inactive
- outcome [12]: inactive

SMILES: NS(=O)(=O)c1cc(C2(O)NC(=O)c3ccccc32)ccc1Cl (centres undefined)
- inclusion score [1]: 2
- survival [2]: 4.42 (inactive)

SMILES: Cc1ccc(C)c(OCCCC(C)(C)C(=O)O)c1
- inclusion score [1]: 2
- survival [2]: 20.8 (inactive)
- outcome [5]: inactive
- outcome [7]: inactive
- outcome [8]: inactive
- outcome [9]: inactive
- outcome [10]: inactive
- outcome [11]: inactive

SMILES: CN(C)CCOC(c1ccc(Cl)cc1)c1ccccn1 (centres undefined)
- inclusion score [1]: 2
- survival [2]: 2.92 (inactive)

SMILES: O=c1[nH]cc(F)c(=O)[nH]1
- inclusion score [1]: 2
- inhibition [3]: -1% (inactive)
- fluorescence ratio (interference) [4]: 1 (inactive)
- outcome [13]: inactive
- outcome [6]: inactive
- outcome [8]: inactive
- outcome [9]: inactive
- outcome [10]: inactive
- outcome [11]: inactive
- outcome [12]: inactive
- inhibition ([14]; BGB combo, at 5 µM): 30.6%
- inhibition ([14]; at 0.5 µM): 16.5% (inactive)
- inhibition ([14]; cisplatin combo, at 5 µM): 40.1%
- inhibition [14, 21]: -26.4%
- inhibition [14, 22]: 0.453%
- inhibition ([14]; single agent, at 5 µM): 42.5%
- inhibition ([15]; at 0.5 µM): -23.7% (inactive)
- inhibition ([15]; measured here: combination with BGB IC40, at 0.05 µM): -2.27%
- inhibition [15, 23]: 11.9%
- inhibition ([15]; measured here: combination with cisplatin, at 5 µM): -15.5%
- inhibition ([16]; at 0.5 µM): -17.6% (inactive)
- inhibition ([16]; measured here: with BGB IC20, at 0.5 µM): -36.1%
- inhibition ([16]; measured here: with BGB IC20, at 5 µM): 17.5%
- inhibition ([16]; measured here: with cisplatin IC20, at 0.5 µM): -12.5%
- inhibition ([16]; measured here: with cisplatin IC20, at 5 µM): 22.8%
- inhibition ([16]; single agent, at 5 µM): 21.8%
- inhibition ([17]; at 0.5 µM): -17.3% (inactive)
- inhibition ([17]; measured here: BGB combination, at 0.5 µM): -27.5%
- inhibition ([17]; measured here: BGB combination, at 5 µM): -5.42%
- inhibition ([17]; measured here: cisplatin combination, at 0.5 µM): -20.4%
- inhibition ([17]; measured here: cisplatin combination, at 5 µM): 36.2%
- inhibition ([18]; at 0.5 µM): -4.41% (inactive)
- inhibition ([18]; cisplatin combination, at 0.5 µM): -0.838%
- inhibition ([18]; cisplatin combination, at 5 µM): -20.1%
- inhibition ([18]; measured here: BGB IC40 combination 0.05 uM, at 0.05 µM): 2.5%
- inhibition ([18]; single agent, at 5 µM): -0.674%
- inhibition ([19]; at 0.5 µM): 3% (inactive)
- inhibition ([19]; cisplatin combo, at 5 µM): 11.8%
- inhibition ([19]; measured here: BGB IC40 combination, at 0.05 µM): -17.4%
- inhibition [19, 23]: 13.9%
- inhibition ([19]; single agent, at 5 µM): 7.41%
- inhibition ([20]; at 0.5 µM): -41.5% (inactive)
- inhibition [20, 21]: -0.875%
- inhibition [20, 22]: -61.8%
- inhibition ([20]; single agent, at 0.05 µM): -3.52%
- inhibition ([20]; single agent, at 5 µM): 15.8%

SMILES: NC(=O)c1cnccn1
- inclusion score [1]: 2
- survival [2]: 19.9 (inactive)
- inhibition [3]: 1% (inactive)
- fluorescence ratio (interference) [4]: 1 (inactive)
- AC50 [13]: 18.7 µM (active)
- outcome [6]: inactive
- outcome [7]: inactive
- outcome [8]: inactive
- outcome [10]: inactive
- outcome [11]: inactive
- outcome [12]: inactive

SMILES: Cc1ccc(-c2cc(C(F)(F)F)nn2-c2ccc(S(N)(=O)=O)cc2)cc1
- outcome [6]: inactive
- outcome [7]: inactive
- AC50 [10]: 10.5 µM (active)
- outcome [11]: inactive
- outcome [12]: inactive

SMILES: COc1ccc(OC)c(C(O)CNC(=O)CN)c1 (centres undefined)
- inclusion score [1]: 2
- survival [2]: 18.8 (inactive)

SMILES: CC(C)(C)NCC(O)COc1cccc2c1C[C@H](O)[C@H](O)C2 (some centres undefined)
- inclusion score [1]: 2
- survival [2]: 5.83 (inactive)

SMILES: Clc1ccc2c(c1)C(N1CCNCC1)=Nc1ccccc1O2
- inhibition [3]: -4% (inactive)
- fluorescence ratio (interference) [4]: 1 (inactive)
- outcome [13]: inactive
- outcome [6]: inactive
- outcome [7]: inactive
- outcome [9]: inactive
- outcome [12]: inactive

SMILES: Nc1ncn([C@@H]2O[C@H](CO)[C@@H](O)[C@H]2O)c(=O)n1
- inhibition [3]: -1% (inactive)
- fluorescence ratio (interference) [4]: 0.9 (inactive)
- AC50 [5]: 1.48 µM (active)
- AC50 [6]: 2.96 µM (active)
- AC50 [7]: 935 nM (active)
- AC50 [8]: 2.09 µM (active)
- AC50 [10]: 7.42 µM (active)
- outcome [12]: inactive

SMILES: Cc1onc(-c2c(Cl)cccc2Cl)c1C(=O)N[C@@H]1C(=O)N2[C@@H]1SC(C)(C)[C@@H]2C(=O)O
- inclusion score [1]: 2
- survival [2]: 4 (inactive)

SMILES: NCc1ccc(S(N)(=O)=O)cc1
- inclusion score [1]: 2
- survival [2]: 13.4 (inactive)

SMILES: CN[C@H]1CC[C@@H](c2ccc(Cl)c(Cl)c2)c2ccccc21
- AC50 [10]: 16.6 µM (active)

SMILES: c1ccc2[nH]c(-c3cscn3)nc2c1
- inclusion score [1]: 2
- survival [2]: 7.75 (inactive)
- outcome [13]: inactive
- outcome [6]: inactive
- outcome [7]: inactive
- outcome [8]: inactive
- outcome [9]: inactive
- outcome [10]: inactive
- outcome [11]: inactive

SMILES: COc1ccccc1OCC(O)COC(N)=O (centres undefined)
- inclusion score [1]: 2
- survival [2]: 33.1 (inactive)
- outcome [13]: inactive
- outcome [6]: inactive
- outcome [9]: inactive

SMILES: C/C=C/C(=O)N(CC)c1ccccc1C
- survival [2]: 6.17 (inactive)
- outcome [5]: inactive
- outcome [6]: inactive
- outcome [9]: inactive
- outcome [10]: inactive
- outcome [11]: inactive
